# Test results reported in PubChem BioAssay (NCATS).
# Results filed as inconclusive are left out. Calls of active or inactive are those of the source. Unless noted, calls come from the whole dose curve; as a rule, active = well fitted curve in the direction sought with a large enough effect; inconclusive = small, poorly fitted or top-dose-only effect, or another doubt; inactive = no such curve, though single readings can be large; an effect the other way counts as inactive or inconclusive.
# Experiments:
# [1] = target: Lysosomal acid glucosylceramidase (Homo sapiens) (UniProt P04062); assay: Glucocerebrosidase-p2 (AID 348; in the data active = potency below about 10 µM; note: potency is the fitted concentration of half-maximal effect); details: purified GBA, blue fluorogenic substrate, 40 min
# Sequence of Lysosomal acid glucosylceramidase (Homo sapiens) (P04062 whole entry, looked up): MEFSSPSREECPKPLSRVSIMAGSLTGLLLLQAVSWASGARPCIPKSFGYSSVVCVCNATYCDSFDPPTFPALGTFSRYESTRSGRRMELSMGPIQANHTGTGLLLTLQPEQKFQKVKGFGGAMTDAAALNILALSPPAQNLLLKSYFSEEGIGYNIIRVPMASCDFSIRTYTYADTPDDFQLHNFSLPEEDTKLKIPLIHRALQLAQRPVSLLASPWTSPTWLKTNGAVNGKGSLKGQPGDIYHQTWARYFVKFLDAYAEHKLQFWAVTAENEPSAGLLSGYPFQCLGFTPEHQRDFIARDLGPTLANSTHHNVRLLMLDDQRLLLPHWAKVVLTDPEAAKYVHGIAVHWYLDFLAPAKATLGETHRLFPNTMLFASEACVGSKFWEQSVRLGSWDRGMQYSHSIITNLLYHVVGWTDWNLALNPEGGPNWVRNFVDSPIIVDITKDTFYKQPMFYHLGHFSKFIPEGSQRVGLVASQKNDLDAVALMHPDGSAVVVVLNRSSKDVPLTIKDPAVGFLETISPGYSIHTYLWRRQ
# Procedure, shortened: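 Compounds titrated from 0.6 nM upwards against 0.2 nM enzyme in pH 5.9 citric acid/KH2PO4, taurocholate, tween-20; blue fluorogenic substrate 80 uM, 40 min room temperature, stopped and read Ex 365/Em 440 for AC50.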
# [2] = target: Cytochrome P450 1A2 (Homo sapiens) (UniProt P05177); assay: p450-cyp1a2 (AID 410; calls by dose curve; note: potency is the fitted concentration of half-maximal effect;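 for activity change, negative = inhibition: -100% = full effect of reference inhibitor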); details: recombinant CYP1A2, luciferin-ME demethylation, luminescence; series mostly up to 57 µM
# Sequence of Cytochrome P450 1A2 (Homo sapiens) (P05177 whole entry, looked up): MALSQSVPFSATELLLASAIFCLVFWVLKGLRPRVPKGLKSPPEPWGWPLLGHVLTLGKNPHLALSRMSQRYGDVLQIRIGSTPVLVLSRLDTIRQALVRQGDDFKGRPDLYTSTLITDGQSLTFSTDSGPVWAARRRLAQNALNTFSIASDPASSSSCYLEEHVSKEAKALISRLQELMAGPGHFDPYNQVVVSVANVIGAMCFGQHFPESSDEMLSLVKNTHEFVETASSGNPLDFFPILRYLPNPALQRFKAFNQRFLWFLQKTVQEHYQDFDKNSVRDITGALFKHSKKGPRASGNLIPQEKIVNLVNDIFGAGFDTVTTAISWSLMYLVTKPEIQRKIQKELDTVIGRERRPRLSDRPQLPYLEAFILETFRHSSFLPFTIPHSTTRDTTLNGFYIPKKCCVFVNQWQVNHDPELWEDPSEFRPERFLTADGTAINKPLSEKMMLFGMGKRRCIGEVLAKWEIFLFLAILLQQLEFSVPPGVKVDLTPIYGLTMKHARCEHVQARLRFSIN
# Procedure, shortened: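 20nM CYP1A2 with 100uM Luciferin-ME (at Km) in 100mM KPO4; compound preincubated 10 min, NADPH regeneration added, 60 min at room temperature. Luciferin quantified by luminescence after detection reagent; normalized to 57 uM furafylline.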
# [3] = NFAT Signaling Pathway (AID 444; active = well fitted curve in either direction with a large enough effect, not every such curve was filed as active;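 note: carbachol stimulus at about its EC50 of 1 µM final; % is set by controls: 0 for no effect and ±100 for the full control effect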); details: Jurkat NFAT-bla M1, carbachol, beta-lactamase ratio, 5 h; at 7.69 µM (top of the series) unless noted
# Procedure, shortened: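 Jurkat cells carrying an NFAT-driven β-lactamase reporter and co-transfected muscarinic M1 receptor were treated with compound plus carbachol (1 uM final, an EC50 level) for 5 h at 37 °C. CCF4 loading followed for 1 h at RT; 460/530 nm ratio gave %activity.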
# [4] = Stat Signaling Pathway (AID 446; active = well fitted curve in either direction with a large enough effect, not every such curve was filed as active;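 note: ME-180 cervical cancer cells given 40 pM IL-6 alongside compound; SIE-controlled beta-lactamase reporter measured as 460/530 nm FRET emission ratio; % is set by controls: 0 for no effect and ±100 for the full control effect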); details: ME-180 SIE beta-lactamase reporter, IL-6 stimulated, 5 h; at 7.69 µM (top of the series) unless noted
# Procedure, shortened: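 Screening format detects activators and inhibitors alike: ME-180 SIE-bla cells stimulated at 40 pM IL-6 for 5 hrs with compound, then dual-emission beta-lactamase read at 405 nm excitation.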
# [5] = target: Glucocorticoid receptor (Homo sapiens) (UniProt P04150); assay: GR-GFP Redistribution (AID 450;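 active = compounds whose dose series gives a full or clear partial fitted curve of increased nuclear translocation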; note: potency is the fitted concentration of half-maximal effect); details: U2OS GR-GFP nuclear translocation, laser cytometry, 2 h
# Sequence of Glucocorticoid receptor (Homo sapiens) (P04150 whole entry, looked up, the tested form may be a part): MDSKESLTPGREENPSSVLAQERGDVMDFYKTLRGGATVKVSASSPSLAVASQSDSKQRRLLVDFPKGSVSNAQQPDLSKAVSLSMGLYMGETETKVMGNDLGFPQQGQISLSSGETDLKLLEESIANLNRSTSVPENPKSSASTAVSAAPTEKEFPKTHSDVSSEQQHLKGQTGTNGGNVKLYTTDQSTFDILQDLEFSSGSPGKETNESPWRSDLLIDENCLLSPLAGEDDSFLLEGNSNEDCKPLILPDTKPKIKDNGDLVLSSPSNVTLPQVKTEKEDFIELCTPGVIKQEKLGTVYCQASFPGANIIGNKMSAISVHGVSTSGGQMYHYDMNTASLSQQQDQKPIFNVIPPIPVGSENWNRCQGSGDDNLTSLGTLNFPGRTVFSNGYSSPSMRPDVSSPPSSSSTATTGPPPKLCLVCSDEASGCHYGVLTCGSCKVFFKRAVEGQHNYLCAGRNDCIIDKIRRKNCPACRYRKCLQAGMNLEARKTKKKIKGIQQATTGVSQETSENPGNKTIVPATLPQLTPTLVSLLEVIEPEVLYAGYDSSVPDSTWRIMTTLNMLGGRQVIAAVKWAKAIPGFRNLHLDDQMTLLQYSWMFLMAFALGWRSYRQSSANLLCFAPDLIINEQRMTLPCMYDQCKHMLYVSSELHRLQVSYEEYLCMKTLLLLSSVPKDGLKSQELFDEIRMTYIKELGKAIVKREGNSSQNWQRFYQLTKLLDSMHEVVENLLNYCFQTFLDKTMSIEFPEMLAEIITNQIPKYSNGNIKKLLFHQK
# [6] = target: Glucocorticoid receptor (Homo sapiens) (UniProt P04150); assay: GR-EFC Redistribution (AID 451; calls by dose curve; note: potency is the fitted concentration of half-maximal effect); details: CHO-K1 GR-EFC translocation, beta-gal luminescence, 2 h
# Procedure, shortened: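 CHO-K1 cells stably expressing nuclear-localized β-gal enzyme acceptor and GR fused C-terminally to the enzyme donor fragment; ligand-driven nuclear translocation restores β-gal by complementation. Compounds titrated up to 46 uM final, 2 h at 37 °C; luminescence read.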
# [7] = target: Mitogen-activated protein kinase 10 (Mus musculus) (UniProt Q61831); assay: JNK3 AlphaScreen Assay (AID 530; active = well fitted curve in either direction with a large enough effect, not every such curve was filed as active;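 note: kinase came from lysate of stimulated human HepG2 cells; signal reports phosphorylation of biotinylated GST-cJun 1-79 at Ser73 with 10 µM ATP; % is set by controls: 0 for no effect and ±100 for the full control effect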); details: JNK3 lysate, c-Jun phosphorylation; series mostly up to 57.1 µM
# Procedure, shortened: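 Inhibitors reduce antibody binding to phosphorylated biotin-cJun, lowering AlphaScreen luminescence. Lysates from HepG2 cells pre-activated by IL-1beta plus TNF-alpha supplied JNK3; compounds were titrated.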
# [8] = target: 3',5'-cyclic-AMP phosphodiesterase 4B (Homo sapiens) (UniProt Q07343); assay: qHTS Assay for Inhibitors of PDE-IV (AID 607; active = well fitted activation curve with a large enough effect in the main read-out, with a control signal flat, not every such curve was filed as active; note: % of control where 0% means no effect); details: HEK293 ACTOne CNG channel cells, membrane potential fluorescence; series mostly up to 22.9 µM
# Sequence of 3',5'-cyclic-AMP phosphodiesterase 4B (Homo sapiens) (Q07343 whole entry, looked up): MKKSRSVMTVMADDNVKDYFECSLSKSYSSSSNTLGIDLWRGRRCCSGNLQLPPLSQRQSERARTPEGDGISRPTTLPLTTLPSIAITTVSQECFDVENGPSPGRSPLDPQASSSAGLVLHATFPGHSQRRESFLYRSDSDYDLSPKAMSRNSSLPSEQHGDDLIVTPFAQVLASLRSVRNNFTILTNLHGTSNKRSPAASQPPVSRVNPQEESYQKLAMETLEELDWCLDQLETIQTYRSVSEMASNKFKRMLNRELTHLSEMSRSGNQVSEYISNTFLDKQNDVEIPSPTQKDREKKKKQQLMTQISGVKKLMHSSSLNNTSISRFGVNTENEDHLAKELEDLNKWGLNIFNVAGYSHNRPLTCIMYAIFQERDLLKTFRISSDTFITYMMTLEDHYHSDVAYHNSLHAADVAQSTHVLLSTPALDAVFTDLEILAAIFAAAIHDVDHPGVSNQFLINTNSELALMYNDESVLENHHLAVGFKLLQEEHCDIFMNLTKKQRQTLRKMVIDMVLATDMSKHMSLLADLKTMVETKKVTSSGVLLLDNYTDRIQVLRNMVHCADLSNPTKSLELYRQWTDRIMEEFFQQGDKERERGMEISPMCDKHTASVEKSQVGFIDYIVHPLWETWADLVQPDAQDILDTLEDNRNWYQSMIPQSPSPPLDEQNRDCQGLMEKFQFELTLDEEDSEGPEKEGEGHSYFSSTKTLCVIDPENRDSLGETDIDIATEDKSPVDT
# Procedure, shortened: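 The readout is membrane depolarisation from a cAMP-sensing CNG channel, detected with a potential dye at ex 535/em 590. Cells were HEK293-derived (endogenous PDE-IV) at 1000 cells/well, titrated up to 22.9 uM final.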
# [9] = target: Cytochrome P450 3A4 (Homo sapiens) (UniProt P08684); assay: qHTS Assay for Inhibitors and Substrates of Cytochrome P450 3A4 (AID 884); details: recombinant CYP3A4, Luciferin-PPXE luminescence; series mostly up to 57.1 µM; note: nearly all actives have a fitted effect of over 50% in size; note: potency is the fitted concentration of half-maximal effect
# Sequence of Cytochrome P450 3A4 (Homo sapiens) (P08684 whole entry, looked up): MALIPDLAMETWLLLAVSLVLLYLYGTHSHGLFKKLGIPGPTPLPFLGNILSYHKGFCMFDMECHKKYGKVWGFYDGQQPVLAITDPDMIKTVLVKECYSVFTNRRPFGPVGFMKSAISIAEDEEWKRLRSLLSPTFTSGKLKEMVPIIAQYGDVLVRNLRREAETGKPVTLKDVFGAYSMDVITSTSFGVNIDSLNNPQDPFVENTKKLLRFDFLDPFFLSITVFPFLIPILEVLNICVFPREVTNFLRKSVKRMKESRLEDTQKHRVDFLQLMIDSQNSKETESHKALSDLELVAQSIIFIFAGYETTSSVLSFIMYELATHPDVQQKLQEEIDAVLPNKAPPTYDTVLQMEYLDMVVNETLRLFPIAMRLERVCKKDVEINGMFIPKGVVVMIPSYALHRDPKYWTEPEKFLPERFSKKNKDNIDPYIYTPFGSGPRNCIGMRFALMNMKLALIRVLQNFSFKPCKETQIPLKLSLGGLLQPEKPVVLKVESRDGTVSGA
# Procedure, shortened: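 20 nM human CYP3A4 with 25 uM Luciferin-PPXE (at KM) in 200 mM KPO4, preincubated 10 min with compound; NADPH regeneration started a 60 min RT reaction. Luciferin detected by luminescence, normalized to 57 uM ketoconazole as full inhibition.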
# [10] = target: Cytochrome P450 3A4 (Homo sapiens) (UniProt P08684); assay: qHTS Assay for Activators of Cytochrome P450 3A4 (AID 885); details: recombinant CYP3A4, Luciferin-PPXE luminescence, 60 min; series mostly up to 57.1 µM; note: nearly all actives have a fitted effect of over 65% in size
# Procedure, shortened: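 Steps: enzyme/substrate mix dispensed; compound added, 10 min RT; NADPH regeneration solution added, 60 min RT; luciferin detection buffer stops reaction; 20 min later luminescence measured.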
# [11] = qHTS Assay for Lipid Storage Modulators (AID 1519; calls by dose curve); details: Drosophila S3 cells, BODIPY lipid droplet/cell ratio, laser cytometry, cells loaded with oleic acid
# Procedure, shortened: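 Cells seeded at 5,000 per well were treated with compounds over a concentration series and loaded with oleic acid (400 uM, as added). Lipid droplet fluorescence (488 nm excitation, 500-530 nm channel) was read by laser-scanning cytometry and normalized to 20 uM Triacsin C.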
# [12] = target: Rap guanine nucleotide exchange factor 3 (Homo sapiens) (UniProt O95398); assay: Confirmatory qHTS for agonist of cAMP-regulated guanine nucleotide exchange factor 3 (EPAC1) (AID 1645881); details: EPAC1 Rap1B BODIPY-GDP exchange fluorescence; series mostly up to 154 µM; note: nearly all actives have a fitted effect of over 75% in size; note: potency is the fitted concentration of half-maximal effect;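 for activation: EPAC1 catalysed release of BODIPY-GDP from Rap1B seen as fluorescence loss; 100% = effect of cAMP agonist control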
# Sequence of Rap guanine nucleotide exchange factor 3 (Homo sapiens) (O95398 whole entry, looked up): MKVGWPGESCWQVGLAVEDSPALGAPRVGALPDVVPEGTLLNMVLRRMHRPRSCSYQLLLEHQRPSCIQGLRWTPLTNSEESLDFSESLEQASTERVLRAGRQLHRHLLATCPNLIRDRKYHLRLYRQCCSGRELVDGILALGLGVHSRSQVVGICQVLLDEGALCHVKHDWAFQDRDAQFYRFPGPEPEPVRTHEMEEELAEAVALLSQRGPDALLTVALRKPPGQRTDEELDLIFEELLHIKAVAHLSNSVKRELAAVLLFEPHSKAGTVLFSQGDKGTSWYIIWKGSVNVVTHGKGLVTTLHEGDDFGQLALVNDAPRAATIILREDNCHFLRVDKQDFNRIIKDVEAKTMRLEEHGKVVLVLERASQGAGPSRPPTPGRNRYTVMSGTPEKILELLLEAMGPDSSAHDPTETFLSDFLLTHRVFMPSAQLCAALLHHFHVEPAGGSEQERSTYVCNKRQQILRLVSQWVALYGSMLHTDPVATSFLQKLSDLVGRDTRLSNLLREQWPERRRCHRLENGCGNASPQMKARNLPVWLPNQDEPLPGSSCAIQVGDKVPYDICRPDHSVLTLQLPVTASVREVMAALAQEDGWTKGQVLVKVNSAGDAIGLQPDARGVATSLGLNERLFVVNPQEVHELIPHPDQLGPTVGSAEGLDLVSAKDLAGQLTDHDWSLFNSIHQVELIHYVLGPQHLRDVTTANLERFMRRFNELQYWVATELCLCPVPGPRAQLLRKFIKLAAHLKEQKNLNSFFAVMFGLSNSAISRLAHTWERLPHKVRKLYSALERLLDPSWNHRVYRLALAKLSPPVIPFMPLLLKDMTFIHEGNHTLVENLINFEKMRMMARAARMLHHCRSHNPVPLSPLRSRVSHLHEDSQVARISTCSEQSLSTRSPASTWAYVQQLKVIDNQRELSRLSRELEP
# [13] = target: Rap guanine nucleotide exchange factor 4 (Homo sapiens) (UniProt Q8WZA2); assay: Confirmatory qHTS for agonist of cAMP-regulated guanine nucleotide exchange factor 4 (EPAC2) (AID 1645884); details: EPAC2 GEF activity, Rap1B-BODIPY-GDP fluorescence; series mostly up to 154 µM;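 note: nucleotide exchange releases bodipy-GDP from Rap1 and this lowers its fluorescence; nearly all actives have a fitted effect of over 65% in size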; note: potency is the fitted concentration of half-maximal effect
# Sequence of Rap guanine nucleotide exchange factor 4 (Homo sapiens) (Q8WZA2 whole entry, looked up): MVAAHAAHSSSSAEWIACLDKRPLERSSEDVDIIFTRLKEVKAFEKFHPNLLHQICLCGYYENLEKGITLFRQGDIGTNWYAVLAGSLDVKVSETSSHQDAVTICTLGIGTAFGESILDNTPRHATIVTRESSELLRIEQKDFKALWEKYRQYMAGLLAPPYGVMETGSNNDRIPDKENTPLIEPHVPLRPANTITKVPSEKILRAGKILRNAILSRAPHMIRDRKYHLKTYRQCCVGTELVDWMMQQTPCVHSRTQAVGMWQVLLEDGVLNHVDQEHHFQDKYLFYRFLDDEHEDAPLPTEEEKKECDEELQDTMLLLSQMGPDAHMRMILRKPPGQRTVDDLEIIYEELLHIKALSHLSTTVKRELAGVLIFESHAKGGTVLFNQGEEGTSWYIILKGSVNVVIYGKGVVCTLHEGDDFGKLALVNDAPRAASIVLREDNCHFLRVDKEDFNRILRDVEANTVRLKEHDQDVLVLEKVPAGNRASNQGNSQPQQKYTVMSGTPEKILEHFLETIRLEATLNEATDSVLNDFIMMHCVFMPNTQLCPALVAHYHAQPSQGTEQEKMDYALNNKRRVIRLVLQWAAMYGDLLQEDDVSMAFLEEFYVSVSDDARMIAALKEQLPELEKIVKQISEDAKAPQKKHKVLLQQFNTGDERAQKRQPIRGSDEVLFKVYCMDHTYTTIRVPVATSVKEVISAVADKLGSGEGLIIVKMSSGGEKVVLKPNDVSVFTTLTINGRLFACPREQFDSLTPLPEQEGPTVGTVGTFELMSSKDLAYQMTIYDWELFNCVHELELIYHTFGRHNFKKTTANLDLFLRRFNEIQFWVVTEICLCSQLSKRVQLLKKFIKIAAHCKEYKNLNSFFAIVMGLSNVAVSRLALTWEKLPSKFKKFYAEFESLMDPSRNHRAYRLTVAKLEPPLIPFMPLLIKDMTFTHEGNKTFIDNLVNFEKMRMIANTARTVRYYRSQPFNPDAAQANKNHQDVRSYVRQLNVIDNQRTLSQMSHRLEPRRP
# [14] = target: Rap guanine nucleotide exchange factor 4 (Homo sapiens) (UniProt Q8WZA2); assay: Confirmatory qHTS for antagonist of cAMP-regulated guanine nucleotide exchange factor 4 (EPAC2) (AID 1645885); details: EPAC2 Rap1B-BODIPY-GDP exchange fluorescence, biochemical; series mostly up to 114 µM; note: nearly all actives have a fitted effect of over 25% in size; note: potency is the fitted concentration of half-maximal effect
# [15] = Confirmation and Secondary Assay for Modulators of Hemoglobin Beta Chain Splicing at IVS2 705 locus (AID 930); details: HeLa EGFP-705 splicing reporter, GFP fluorescence, 48 h; series mostly up to 38.3 µM;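 note: HeLa cells stably expressing the EGFP-705 splicing reporter; GFP fluorescence per well restored by corrected splicing of the IVS2-705 intron in EGFP; % of control where 0% means no effect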
# Procedure, shortened: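 HeLa cells stably carrying EGFP interrupted by mutant beta-globin intron 2 (IVS2-705) treated 2 days at 37C with compound; 500 nM antisense PNA as control. Correct splicing read as total peak GFP intensity per well by laser-scanning cytometry.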
# [16] = target: Ubiquitin carboxyl-terminal hydrolase 1 (Homo sapiens) (UniProt O94782); assay: Inhibitors of USP1/UAF1: Pilot qHTS (AID 504865); details: purified USP1/UAF1, Ub-rhodamine cleavage fluorescence; series mostly up to 54.9 µM; note: nearly all actives have a fitted effect of over 35% in size; note: potency is the fitted concentration of half-maximal effect
# Procedure, shortened: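 USP1/UAF1 complex at 1 nM preincubated 15 min at room temperature with compound, then Ub-Rho substrate added at 150 nM final. Fluorescence (480/540 nm) read kinetically in 50 mM HEPES pH 7.8, 0.5 mM EDTA, 1 mM TCEP, 0.1 mg/ml BSA, 0.01% Tween-20.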
# [17] = AP1 Signaling Pathway (AID 357; active = well fitted curve in either direction with a large enough effect, not every such curve was filed as active;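 note: ME-180 reporter cells stimulated with EGF at its EC50 level; % is set by controls: 0 for no effect and ±100 for the full control effect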); details: ME-180 (cervical carcinoma) AP-1-bla reporter, EGF-induced, beta-lactamase ratio, 5 h; at 7.69 µM (top of the series) unless noted
# Procedure, shortened: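 In this screen, ME-180 cells in Opti-MEM with 0.5% dialyzed FBS received EC50 EGF and compound titrations for 5 h. AP-1 reporter beta-lactamase was detected via CCF4 ratio, giving AC50 for positive and negative modulators.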
# [18] = measured here: cell count channel max response
# [19] = measured here: lipid channel max response
SMILES,Potency [1],Potency [2],"activity change, negative = inhibition [3]","activity, negative = inhibition [4]",Potency [5],Potency [6],Potency [7],Potency [8],Potency [9],Potency [10],"activity change, negative = inhibition ([11]; at 57.5 µM (top of the series))","max response [11, 18] [%]","max response [11, 19] [%]",Potency [12],Potency [13],Potency [14],outcome [15],Potency [16],"activity change, negative = inhibition [17]","activity change, negative = inhibition ([11]; at 25.7 µM (top of the series))"
COc1ccc(-c2nc3cnc(Nc4cccc(OC)c4)nc3n(CCC#N)c2=O)cc1,> 11.4 µM (inactive),6310 nM (active),-19.2% (inactive),-10% (inactive),> 9.22 µM (inactive),> 46 µM (inactive),inactive,inactive,3.98 µM (active),inactive,-18.1% (inactive),16.5,-2.36,70.6 µM (active),70.6 µM (active),inactive,,,,
COc1ccc2c(c1)OCC(Cc1ccc(OC)c(OC(C)=O)c1)C2=O (stereo unspecified),,,,,,,,,,inactive,2.81% (inactive),1.86,-2.44,inactive,inactive,,inactive,,,
COc1cc(C/C=C/c2ccccc2)c(OC)cc1O,,,,,,,,,,inactive,1.85% (inactive),4.35,7.15,inactive,inactive,inactive,inactive,inactive,,
COc1cc(-c2coc3cc(OCc4ccccc4)c(OC)c(O)c3c2=O)cc(O)c1OC,,,,,,,,,,inactive,-4.72% (inactive),-3.67,-4.66,inactive,inactive,inactive,inactive,,,
COc1ccc2c(c1)OC/C(=C/c1ccc(O)c(O)c1)C2=O,,,,,,,,,31.6 µM (active),inactive,9.34% (inactive),0.529,11.7,inactive,inactive,inactive,inactive,inactive,,
CN(Cc1ccco1)c1nc(-c2cccc(C#N)c2)nc2ccccc12,> 11.4 µM (inactive),,,12.3% (inactive),> 46 µM (inactive),> 46 µM (inactive),,,,inactive,10.1% (inactive),1.16,12.8,inactive,inactive,inactive,inactive,,6.74% (inactive),
NCC1OC(n2cnc3c(=O)[nH]c(N)nc32)C(O)C1O (stereo unspecified),,,,,,,,,,,2.55% (inactive),-3.82,-2.83,inactive,inactive,inactive,inactive,inactive,,
COc1ccccc1CNc1ncnc2ccc(-c3cccnc3)cc12,> 11.4 µM (inactive),316 nM (active),12.3% (inactive),-17.2% (inactive),> 46 µM (inactive),> 46 µM (inactive),inactive,,2 µM (active),inactive,3.28% (inactive),-9.63,-6.23,inactive,inactive,,inactive,,,
COC(=O)c1c(OC)cc2c(c1C)Oc1c(Cl)c(OC(C)=O)c(Cl)c(C)c1C(=O)O2,,,,,,,,,15.8 µM (active),inactive,5.48% (inactive),2.97,13,inactive,inactive,11.1 µM (active),inactive,,,
Nc1nc2n[nH]nc2c(=O)[nH]1,,inactive,,-26.9% [at 17.2 µM] (inactive),> 20.6 µM (inactive),> 20.6 µM (inactive),,inactive,,,,15.7,11,inactive,inactive,inactive,,inactive,-1.23% [at 17.2 µM] (inactive),-1.04% (inactive)
C#C[C@]1(OC(C)=O)CCC2C3CCC4=CC(=O)CCC4C3CC[C@]21C (stereo partly specified),,,,,,,,,,inactive,-18.5% (inactive),-10.7,-26.2,inactive,inactive,,inactive,,,
N[C@H](C(=O)O)C(O)C(O)C(O)CO (stereo partly specified),,,,,,,,,inactive,,2.74% (inactive),-0.517,3.07,inactive,inactive,inactive,inactive,inactive,,
COc1cccc(-c2nc(Nc3ccncc3)c3ccccc3n2)c1,2.53 µM (active),794 nM (active),,-15.1% (inactive),> 46 µM (inactive),> 46 µM (inactive),inactive,inactive,2.51 µM (active),inactive,-7.83% (inactive),-14.4,-19.7,,,inactive,inactive,39.8 µM (active),-6.31% (inactive),
CC1=CC2C(CC1=O)C(C)=CCC2C(C)C (stereo unspecified),,,,,,,,,inactive,,1.38% (inactive),3.62,5.28,inactive,inactive,39.3 µM (active),inactive,inactive,,
CC1(C)C(O)CC[C@]2(C)C1CC[C@@]1(C)C2C(=O)C=C2[C@@H]3C[C@@](C)(C(=O)O)CC[C@@]3(C)CCC21C (stereo partly specified),,,,,,,,,,inactive,9.4% (inactive),16.2,28.1,inactive,inactive,4.94 µM (active),inactive,,,
O=c1c(-c2ccccc2)coc2cc(O)cc(O)c12,,,,,,,,,20 µM (active),inactive,13.9% (inactive),-5.73,7.42,inactive,inactive,inactive,inactive,,,
